Pol beta inh: inhibitors of human DNA polymerase beta. P06746. Pol beta primer extension/strand displacement, fluorescence kinetic. Potency, µM (series often up to 114 µM), for inactives: at the top dose activity change, negative = inhibition, hits mostly inhibitors. 1.3% of 340,000 active. AID 485314; note: potency is the fitted concentration of half-maximal effect; % is set by controls: 0 for no effect and ±100 for the full control effect
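Homogeneous kinetic assay of primer extension and strand displacement by 10 nM Pol beta, preincubated 15 min at room temperature with compound before 50 nM substrate (final) was added. Read at 0 and 10 min; four-parameter Hill fit.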
Pol eta inh-1: DNA polymerase eta (human) inhibition; Q9Y253; recombinant Pol eta, fluorescent DNA replication assay; Potency, µM (top dose mostly 114 µM), without a hit: top-dose activity change, negative = inhibition, usual class: inhibitors; 1.2% of 390,000 active; AID 588591; note: potency is the fitted concentration of half-maximal effect; % is set by controls: 0 for no effect and ±100 for the full control effect
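Pol eta at 10 nM preincubated with compounds 15 min at room temperature; reaction started with fluorescent substrate (50 nM final) and read kinetically at 0 and 10 min.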
WRN helicase inh-1: inhibitors of human WRN helicase | WRN helicase unwinding, fluorescent forked duplex, kinetic | Potency, µM (series often up to 114 µM), without a hit: at the highest dose activity change, negative = inhibition, actives largely listed as inhibitors | 0.46% of 360,000 active | AID 651768; note: potency is the fitted concentration of half-maximal effect; % is set by controls: 0 for no effect and ±100 for the full control effect; nearly all actives have a fitted effect of over 55% in size
Target sequence (Q14191 whole entry, looked up): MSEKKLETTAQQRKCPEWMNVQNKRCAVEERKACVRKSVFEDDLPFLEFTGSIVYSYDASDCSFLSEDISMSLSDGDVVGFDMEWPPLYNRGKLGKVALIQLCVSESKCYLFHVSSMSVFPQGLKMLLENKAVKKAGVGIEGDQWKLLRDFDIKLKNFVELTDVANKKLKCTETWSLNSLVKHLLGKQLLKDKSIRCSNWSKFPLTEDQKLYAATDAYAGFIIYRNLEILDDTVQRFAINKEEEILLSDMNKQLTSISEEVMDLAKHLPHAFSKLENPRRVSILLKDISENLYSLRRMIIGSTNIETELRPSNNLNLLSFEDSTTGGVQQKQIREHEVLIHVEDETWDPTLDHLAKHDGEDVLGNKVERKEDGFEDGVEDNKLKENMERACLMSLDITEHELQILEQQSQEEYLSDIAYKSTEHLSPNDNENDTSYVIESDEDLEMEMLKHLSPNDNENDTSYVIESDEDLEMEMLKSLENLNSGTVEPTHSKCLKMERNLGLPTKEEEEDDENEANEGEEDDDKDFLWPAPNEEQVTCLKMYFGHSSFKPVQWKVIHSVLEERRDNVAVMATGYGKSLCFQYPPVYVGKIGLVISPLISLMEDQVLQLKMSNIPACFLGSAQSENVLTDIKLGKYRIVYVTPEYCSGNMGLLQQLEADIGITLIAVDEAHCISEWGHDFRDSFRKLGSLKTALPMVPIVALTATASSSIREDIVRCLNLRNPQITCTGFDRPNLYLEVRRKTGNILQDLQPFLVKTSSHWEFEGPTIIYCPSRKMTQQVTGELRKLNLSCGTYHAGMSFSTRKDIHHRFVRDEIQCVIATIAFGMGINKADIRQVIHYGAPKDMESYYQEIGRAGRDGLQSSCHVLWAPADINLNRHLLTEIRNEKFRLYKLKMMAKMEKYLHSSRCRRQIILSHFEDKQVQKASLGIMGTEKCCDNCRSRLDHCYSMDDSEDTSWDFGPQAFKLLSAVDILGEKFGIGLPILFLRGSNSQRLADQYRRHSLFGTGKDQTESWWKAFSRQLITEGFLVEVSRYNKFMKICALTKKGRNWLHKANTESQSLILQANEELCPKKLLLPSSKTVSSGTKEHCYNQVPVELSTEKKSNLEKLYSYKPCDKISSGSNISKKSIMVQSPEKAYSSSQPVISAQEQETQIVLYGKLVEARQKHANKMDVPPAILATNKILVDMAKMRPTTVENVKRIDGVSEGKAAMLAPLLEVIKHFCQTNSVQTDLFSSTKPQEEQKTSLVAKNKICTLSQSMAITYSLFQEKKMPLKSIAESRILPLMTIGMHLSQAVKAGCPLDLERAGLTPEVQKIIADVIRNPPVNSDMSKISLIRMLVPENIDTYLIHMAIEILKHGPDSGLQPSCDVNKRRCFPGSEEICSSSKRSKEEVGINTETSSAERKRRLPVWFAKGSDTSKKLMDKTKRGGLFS
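WRN at 20 nM final was preincubated with compound for 15 min at room temperature; reaction started with 100 nM forked duplex oligonucleotide carrying fluorophore and quencher plus 2 mM ATP (final). Unwinding followed kinetically by red fluorescence (ex 525/em 598 nm).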
PI5P4Ka inh: inhibitors of human PI5P4K alpha | P48426 | PI5P4Kalpha enzyme, ADP-Glo luminescence, 60 min; active compounds read low | max response, % | 1.2% of 330,000 active; active = max response of -50% or lower; inconclusive = between -30% and -50%; inactive = -30% or higher; note: value at the top dose of about 77 µM; % is set by controls: 0 for no effect and ±100 for the full control effect
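Luminescence from ADP-Glo served as readout of PI5P4Kalpha activity in a qHTS format. Reaction: enzyme, substrate, compound, ATP at 5 microM final, 60 min at RT.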
Pol kappa inh-1: inhibitors of human DNA polymerase kappa; purified Pol kappa, fluorescent DNA synthesis assay, 10 min; Potency, µM (titrated, usually from 107 µM), inactives show at the highest dose activity, negative = inhibition, usual class: inhibitors; 0.53% of 400,000 active; AID 588579; note: potency is the fitted concentration of half-maximal effect; % is set by controls: 0 for no effect and ±100 for the full control effect
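First, compounds were pin-transferred onto 10 nM Pol kappa. After 15 min at room temperature, substrate was added to 50 nM final. Fluorescence was then measured kinetically at 0 and 10 min.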
POLI inh: blocks human DNA polymerase iota activity; Pol iota fluorescent replication assay, 10 min; AID 588590; Potency, µM (doses to about 115 µM), without a hit: at the top dose activity, negative = inhibition, hits mostly inhibitors; 1% of 390,000 active; note: potency is the fitted concentration of half-maximal effect
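Pol iota at 10 nM preincubated 15 min with compounds at room temperature; reaction started with fluorescent substrate, 50 nM final. Fluorescence read kinetically at 0 and 10 min; buffer-only wells as negative control.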
TbPGK inh: TbPGK inhibition, hit validation; Potency, µM (doses to about 57.5 µM), inactives show at the top dose activity change, negative = inhibition, hits mostly inhibitors; shares compounds with Pol kappa inh-1; 79% of 500 active; TbPGK coupled GAPDH assay, Kinase-Glo luminescence; note: potency is the fitted concentration of half-maximal effect; % is set by controls: 0 for no effect and ±100 for the full control effect; nearly all actives have a fitted effect of over 65% in size
POLI cherry-pick: Human Pol iota inhibitor confirmatory assay. shares compounds with Pol kappa inh-1. AID 720496. Potency, µM, usual class: inhibitors. 77% of 1,500 active. Pol iota primer extension, TAMRA/BHQ fluorescence; note: potency is the fitted concentration of half-maximal effect
Pol kappa inh-2: confirmation of human DNA polymerase kappa inhibitors; shares compounds with Pol eta inh-1; purified Pol-kappa, fluorescent strand-displacement substrate; Potency, µM, usual class: inhibitors; 76% of 920 active; AID 720501; note: potency is the fitted concentration of half-maximal effect
Pol eta inh-2: Pol eta (human) inhibition, cherry-pick confirmation | shares compounds with Pol eta inh-1 | Pol eta primer extension, TAMRA/BHQ fluorescence, 10 min | Potency, µM, hits mostly inhibitors | 64% of 2,600 active; note: potency is the fitted concentration of half-maximal effect
WRN helicase inh-2: WRN helicase inhibition, cherry-pick retest. shares compounds with WRN helicase inh-1. WRN helicase DNA unwinding, fluorescence kinetic. Potency, µM (highest dose often 57.1 µM), for inactives: top-dose activity, negative = inhibition, hits mostly inhibitors. 63% of 610 active. AID 720497; note: potency is the fitted concentration of half-maximal effect; nearly all actives have a fitted effect of over 65% in size
TO displacement: DNA binding via thiazole orange displacement. Potency, µM (titrated, usually from 57.1 µM), inactives show top-dose activity change, negative = inhibition, usual class: inhibitors. AID 720499. 10% of 610 active. shares compounds with WRN helicase inh-1. thiazole orange DNA binding displacement, fluorescence;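 note: drop in dye fluorescence marks compound binding to DNA; potency is the fitted concentration of half-maximal effect; % is set by controls: 0 for no effect and ±100 for the full control effect; nearly all actives have a fitted effect of over 60% in size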
BLM helicase inh: BLM helicase inhibition, WRN selectivity check; shares compounds with WRN helicase inh-1; Recombinant BLM helicase DNA unwinding, red fluorescence; Potency, µM (series often up to 57.1 µM), for the others: top-dose activity change, negative = inhibition, most hits filed as inhibitors; 60% of 610 active; AID 720503; note: potency is the fitted concentration of half-maximal effect; nearly all actives have a fitted effect of over 60% in size
Starred values were filed as active, the others as inactive; ? = inconclusive; nt = not tested or not shown; [ ] = another dose, or the depositor's remark. A selection: hits, their analogues and other compounds. The true share with any hit is near 2.8%. Unless noted, calls come from the whole dose curve; as a rule, active = well fitted curve in the direction sought with a large enough effect; inconclusive = small, poorly fitted or top-dose-only effect, or another doubt; inactive = no such curve, though single readings can be large; an effect the other way counts as inactive or inconclusive.

SMILES | Pol beta inh | Pol eta inh-1 | WRN helicase inh-1 | PI5P4Ka inh | Pol kappa inh-1 | POLI inh | POLI cherry-pick | Pol eta inh-2 | others
COc1ccc(NC(=O)/C(C#N)=C\c2ccc(OCc3ccc(C(=O)O)cc3)c(OC)c2)cc1 | 8% | ? | 35µM* | 1 | -4% | 32µM* | ? | ? | WRN helicase inh-2=-27%;TO displacement=?;BLM helicase inh=?
CCc1ccc(NCc2cc3ccc(OC)cc3n(CC(=O)Nc3ccccc3C)c2=O)cc1 | 1% | 0% | nt | nt | -6% | 5% | nt | nt
CN1C(=O)C(=C2CCCCCC2)SC1=S | -11% | -7% | 6% | 1 | 4% | -7% | nt | nt
O=C(NCc1cccc(CNC(=O)C(=O)NCc2ccco2)c1)C(=O)NCc1ccco1 | 22µM* | 28µM* | ? | -53* | -60% | ? | 67* | 76* | Pol kappa inh-2=?
CCC(CC)C(=O)Nc1cc(-c2cccc(C)c2)nn1-c1ccccc1 | -2% | -18% | nt | nt | -15%[60.1 µM] | -4% | nt | nt
CN(C)c1ccc(Nc2nc3ccccc3n3nnnc23)cc1 | 2% | 2% | nt | nt | 5% | 29% | nt | nt
O=C1CCCC2=C1C(c1ccco1)Nc1ccc3ccccc3c12 (stereo not drawn) | 6.3µM* | 2µM* | 18µM* | -64* | 28µM* | 6.3µM* | 7.5* | 19* | TbPGK inh=15µM*;WRN helicase inh-2=15µM*;TO displacement=-28%;BLM helicase inh=3µM*
CS(=O)(=O)N1CCC(C(=O)Nc2cc(C(F)(F)F)ccc2Cl)CC1 | 41% | -3% | -6% | nt | 3% | 28% | nt | nt
CCOc1cccc2c1Oc1nc(-c3ccccc3)nc(SCC(=O)Nc3ccc(F)cc3)c1C2 | 13% | -7% | nt | nt | -10% | 30% | nt | nt
C/C(N)=C(/C#N)C(=O)CSc1ncnc2ccccc12 | ? | ? | 0% | -11 | -6% | 31% | nt | nt
COC(=O)c1sccc1NC(=O)Nc1ccc(F)cc1 | 3% | -15% | 0% | 1 | 0% | -7% | nt | nt | TbPGK inh=13µM*
O=C(O)CSc1cc(NS(=O)(=O)c2ccc(Cl)cc2)c2ccccc2c1O | 79µM* | 20µM* | 13µM* | -55* | -18% | 3.2µM* | 84* | 76* | Pol kappa inh-2=67*;WRN helicase inh-2=?;TO displacement=-12%;BLM helicase inh=?
Cc1cc(C)nc(N/N=C/c2ccccc2OCc2ccccc2)n1 | -7% | -22% | -5% | -1 | -7% | 123% | nt | nt
O=C(CN1C(=O)S/C(=C\C=C\c2ccccc2)C1=O)N1CCOCC1 | 2% | -8% | 0% | 1 | -15% | 4% | nt | nt
Cc1[nH]c2ccccc2c1/C=N/Nc1ccccn1 | -23% | nt | nt | nt | nt | nt | nt | nt
N[C@@H](CO)C(=O)NNCc1ccc(O)c(O)c1O | nt | nt | nt | nt | 2%[19.4 µM] | nt | nt | nt
O=C(N/N=C/c1ccc([N+](=O)[O-])o1)c1cc2c(ccc3ccccc32)o1 | 3.2µM* | 32µM* | -23%[11.6 µM] | -24 | -25% | ? | 27* | 19*
O=C1c2cccc(NCCNCCO)c2C(=O)c2cccc(NCCNCCO)c21 | nt | 7.1µM* | 7.1µM* | -17 | 28µM* | 45µM* | 19* | nt | Pol kappa inh-2=19*;WRN helicase inh-2=6.1µM*;TO displacement=1.2µM*;BLM helicase inh=7.6µM*
O=C(N/N=C/c1ccc(-c2ccc(Cl)c(C(=O)O)c2)o1)c1cc2c(ccc3ccccc32)o1 | ? | 11µM* | 20µM* | -80* | 32µM* | 18µM* | 75* | 19*
C/C(N)=C(/C#N)C(=O)CSc1nc2ccccc2[nH]1 | 14µM* | 50µM* | ? | nt | ? | 20µM* | 34* | 27*
CC(C)(C)NC(=O)C(c1ccc(-c2ccccc2)cc1)n1c(=O)c(-c2ccco2)nc2ccccc21 (stereo not drawn) | nt | nt | -8% | ? | nt | nt | nt | nt
COC(=O)CCCC1=CC2=CC(=O)C(C)(OC(=O)c3cccs3)C(=O)C2=CN1c1ccccc1 (stereo not drawn) | nt | ? | -7% | -14 | -39% | ? | nt | nt
O=C(COC(=O)c1ccc(Br)o1)Nc1ncc([N+](=O)[O-])s1 | nt | 3.2µM* | ? | -53* | 79µM* | 22µM* | ? | 19* | Pol kappa inh-2=11*
O=C(Nc1cccc(S(=O)(=O)NC2=NCCCCC2)c1)c1cc(-c2ccccc2)nc2ccccc12 | 9% | -4% | -4% | -1 | -10% | 9% | nt | nt
O=c1[nH]c(=S)[nH]c2nc[nH]c12 | nt | nt | nt | nt | -16% | -24% | nt | nt
COc1ccc2c(c1)c(=O)oc1cc(OCC(=O)NC3CCCCC3)ccc12 | 22µM* | 79µM* | -12%[11.6 µM] | nt | ? | 25µM* | ? | 67* | Pol kappa inh-2=?
Cc1cccc(NC2=C/C(=N/S(=O)(=O)c3cccs3)c3ccccc3C2=O)c1 | 0% | -10% | -16% | -23 | -17% | -8% | nt | nt
COc1ccc(C(=O)CCC(=O)N2CCN(c3cc(C)ccc3C)CC2)cc1 | -25% | -17% | -7%[57.1 µM] | 1 | 4% | 28% | nt | nt
C#CCSc1nc2sc3c(c2c(=O)n1C)CCC3 | 28µM* | 20µM* | -28% | ? | ? | 25µM* | 67* | 60* | Pol kappa inh-2=34*

Screening data from PubChem BioAssay.
